Screening results deposited in PubChem BioAssay by National Center for Advancing Translational Sciences (NCATS).
HP1b binding inh: HTS for Inhibitors of HP1-beta Chromodomain Interactions with Methylated Histone Tails; AlphaScreen HP1-beta / biotin-H3K9me3 peptide binding; Potency, µM (titrated, usually from 114 µM), for inactives: at the top dose activity change, negative = inhibition, actives largely listed as inhibitors; 390,000 compounds, 0.56% hits; further: nearly all actives have a fitted effect of over 70% in size
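AlphaScreen: HP1-beta (50 nM) preformed 30 min with biotin-H3(1-18)K9me3 peptide (50 nM) in PBS pH 7.4, 0.01% Tween-20. Compound added for 30 min at RT, then streptavidin donor/nickel chelate acceptor beads (10 ug/mL) for 30 min.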
BAZ2B inh: qHTS Assay for Inhibitors of BAZ2B; AlphaScreen BAZ2B-H3K14Ac peptide displacement; Potency, µM (series often up to 114 µM), for inactives: at the highest dose activity change, negative = inhibition, usual class: inhibitors; 360,000 compounds, 4.4% hits; AID 504333, 2011; further: on the % scale 0 is the no-effect control and ±100 the full control effect; nearly all actives have a fitted effect of over 60% in size
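Complex of BAZ2B and biotin-H3K14Ac (50 nM apiece) forms over 30 min at RT, then faces library compounds up to 110 uM for another 30 min; AlphaScreen beads added, 20 min dark incubation, luminescence read.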
L3MBTL1 inh: qHTS Assay for the Inhibitors of L3MBTL1; 230,000 compounds, 0.66% hits; AlphaScreen L3MBTL1–H3K9me1 peptide binding; Potency, µM (titrated, usually from 57.1 µM), for inactives: at the top dose activity, negative = inhibition, most hits filed as inhibitors; Lethal(3)malignant brain tumor-like protein 1 (Homo sapiens), Q9Y468; further: on the % scale 0 is the no-effect control and ±100 the full control effect; nearly all actives have a fitted effect of over 60% in size
Target sequence (Q9Y468 whole entry, looked up): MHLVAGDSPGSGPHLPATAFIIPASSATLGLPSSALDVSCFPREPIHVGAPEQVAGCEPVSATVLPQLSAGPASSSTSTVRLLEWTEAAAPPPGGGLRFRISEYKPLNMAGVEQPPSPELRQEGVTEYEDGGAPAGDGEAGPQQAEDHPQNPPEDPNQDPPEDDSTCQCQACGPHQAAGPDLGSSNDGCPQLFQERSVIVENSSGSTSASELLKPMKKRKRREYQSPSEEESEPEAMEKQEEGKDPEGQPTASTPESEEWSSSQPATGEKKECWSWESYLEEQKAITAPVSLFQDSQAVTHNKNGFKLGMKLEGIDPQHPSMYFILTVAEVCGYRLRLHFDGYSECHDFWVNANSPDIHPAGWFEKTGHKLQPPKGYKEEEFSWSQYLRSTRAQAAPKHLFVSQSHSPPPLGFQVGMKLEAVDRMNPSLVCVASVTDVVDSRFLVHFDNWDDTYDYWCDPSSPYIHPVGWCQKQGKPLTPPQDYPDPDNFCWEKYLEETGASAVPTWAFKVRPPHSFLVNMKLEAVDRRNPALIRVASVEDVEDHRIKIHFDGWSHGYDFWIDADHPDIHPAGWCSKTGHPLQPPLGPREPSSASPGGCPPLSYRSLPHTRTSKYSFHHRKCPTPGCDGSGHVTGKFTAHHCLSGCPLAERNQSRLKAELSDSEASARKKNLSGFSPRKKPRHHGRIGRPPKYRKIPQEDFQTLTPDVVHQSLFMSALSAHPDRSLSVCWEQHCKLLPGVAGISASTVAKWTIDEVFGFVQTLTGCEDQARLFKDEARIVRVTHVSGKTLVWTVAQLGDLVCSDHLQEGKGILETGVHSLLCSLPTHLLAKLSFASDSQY
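AlphaScreen assay: L3MBTL1 (50 nM final) was preincubated 30 min at room temperature with biotinylated H3(1-15)K9me1 peptide (75 nM final), then 30 min with library compounds; streptavidin donor and nickel chelate acceptor beads (10 ug/mL final) added, 30 min dark.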
G9a block: qHTS Assay for Inhibitors of Histone Lysine Methyltransferase G9a; 350,000 compounds, 8.8% hits; G9a H3K9 monomethylation, AlphaScreen, 2 h; Potency, µM (titrated, usually from 102 µM), for inactives: at the top dose activity, negative = inhibition, actives largely listed as inhibitors; Histone-lysine N-methyltransferase EHMT2 (Homo sapiens), Q96KQ7; AID 504332, 2011; further: on the % scale 0 is the no-effect control and ±100 the full control effect; nearly all actives have a fitted effect of over 75% in size
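Quantitative HTS format: methyltransferase activity on a biotin-tagged H3K9 peptide is measured by AlphaScreen, using a rabbit anti-monomethyl-H3K9 antibody with streptavidin donor and anti-IgG acceptor beads. Final levels are 20 nM enzyme, 500 nM peptide, 20 uM SAM; 2 h RT.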
JMJD2A Tudor: qHTS Assay for Inhibitors of JMJD2A-Tudor Domain; AlphaScreen JMJD2A-Tudor / H3K4me3 peptide binding; 390,000 compounds, 4.4% hits; AID 504339, 2011; Potency, µM (titrated, usually from 114 µM), without a hit: at the top dose activity change, negative = inhibition, actives largely listed as inhibitors; further: on the % scale 0 is the no-effect control and ±100 the full control effect; nearly all actives have a fitted effect of over 50% in size
Numbers without * were called inactive; ? = inconclusive; . = no result shown; ! = repeats disagree; [ ] = another dose, or the depositor's remark. Shown are actives, neighbours in structure and some others; about 11% of the full set was active somewhere. The call rests on the fitted dose curve; in most records, active means well fitted inhibition curve with a large enough effect; inconclusive means small, poorly fitted or top-dose-only effect; inactive means no such curve, though single readings can be large or run the other way. Potency means the concentration at half of the fitted maximal effect.

SMILES	HP1b binding inh	BAZ2B inh	L3MBTL1 inh	G9a block	JMJD2A Tudor
Cn1c(O)c(/C=N/NC(=O)c2ccncc2)c(=O)[nH]c1=S	55.9%	17.8%	8.1%	.	79.4µM*
c1csc(CN2CCC3(CCNCC3)CC2)n1	.	.	.	4.4%[12.7 µM]	.
CC1COC2=C1C(=O)C(=O)c1c2ccc2c1CCCC2(C)C (stereo not given)	.	.	.	7.08µM*	.
COc1cccc(CSc2nc(-c3ccccc3OC)nc3c2Cc2c(CO)cnc(C)c2O3)c1	7.8%	-34.4%	.	?	-33.0%
COc1cc(N)ccc1Cc1ccc(N)cc1OC	-13.8%	.	-16.0%	-20.5%[59 µM]	79.4µM*
C=CCn1c(CSc2ccccc2[N+](=O)[O-])n[nH]c1=S	?	39.8µM*	.	1.26µM*	8.91µM*
CCCCCl	.	.	.	28.5%[59 µM]	.
O=C(COc1ccc2ccccc2c1)N1CCN(Cc2c[nH]c3ccccc23)CC1	?	50.1µM*	-12.1%	?	8.91µM*
CCOc1cc(-c2ccc(N)c(OCC)c2)ccc1N	8.91µM*	14.1µM*	?	?	?
CN1C(=O)N(C)C(=O)C2(Cc3cc(NC(=O)c4ccccc4)ccc3N3CCCC32)C1=O (stereo not given)	44.7%	-17.6%	.	31.6µM*	-22.7%
O=C1CSC(c2ccccc2Cl)c2cc(Cl)ccc2N1 (stereo not given)	.	.	.	10.8%[59 µM]	.
O=C(Nc1ccc2nc(-c3cccs3)c(-c3cccs3)nc2c1)N1CCCCC1	56.9%	.	.	.	13.5%
CCC(=NCCCN(CC)CC)c1c(O)n(C2CCCCC2)c(=O)[nH]c1=O	31.5%	-4.3%	-3.2%	56.2µM*	-5.4%
CN1c2ccccc2C(NCCCCCCC(=O)O)c2ccc(Cl)cc2S1(=O)=O (stereo not given)	.	.	.	-1.6%[12.7 µM]	.
O=C(c1cccs1)c1cn(Cc2ccccc2Cl)c2ccccc12	51.0%	-1.0%	.	-11.0%[12.7 µM]	5.4%
COc1cc(C)c(CN2CCN(c3ccccc3)CC2)cc1C	-58.1%	?	-13.9%	?	3.16µM*
O=C1NC(=O)C(=Cc2cccc(OCCOc3ccccc3)c2)C(=O)N1	-5.1%	15.2%	.	35.5µM*	?
COc1cccc(CNC(=O)CSc2ccc(-c3ccco3)nn2)c1	21.3%	?	.	28.2µM*	-22.8%
Cc1cc(Oc2cc(NN3CCCCC3)c([N+](=O)[O-])cc2[N+](=O)[O-])ccc1[N+](=O)[O-]	-20.2%	50.1µM*	?	7.08µM*	17.8µM*
CCCCC1C(=O)NC(=S)N(C)C1=O (stereo not given)	-1.5%	.	.	.	79.4µM*
CCCCC/C=C\C=C\[C@H](CCCCCCCC(=O)O)OO	.	.	.	6.7%[59 µM]	.
CCCCOc1ccc(CC2C(=O)N(C)C(=O)N(C)C2=O)cc1	35.4%	6.3%	?	-44.4%[59 µM]	-18.0%
N#Cc1c(/N=C/c2c(O)n(Cc3ccco3)c(=O)[nH]c2=O)sc2c1CCCC2	-23.3%	?	14.1µM*	-16.3%[0.0925 µM]	79.4µM*
CC12CCC3C4CCC(=O)C(O)=C4CCC3C1CCC2OC(=O)CCC1CCCC1 (stereo not given)	.	.	.	7.1%[12.7 µM]	.
CCOc1ccc(C(=O)Nc2ccc3nc(SCCOc4ccccc4)sc3c2)cc1	35.5%	?	.	2.2%[59 µM]	-1.0%
SMILES	HP1b binding inh	BAZ2B inh	L3MBTL1 inh	G9a block	JMJD2A Tudor
CC12CCC3C(=CCc4cc(O)ccc43)C1CCC2=O (stereo not given)	.	.	.	5.2%[2.33 µM]	.
COc1cc(/C=C2\C(=O)NC(=O)N(c3ccccc3)C2=O)c([N+](=O)[O-])cc1OC	1.3%	-24.5%	16.8%	10µM*	-25.6%
CC12CCCCC1(O)[N+](=O)C1=C(CCCC1)N2[O-] (stereo not given)	23.8%	?	-20.0%	?	-11.0%[57.1 µM]
Cc1cc(C)c(-n2c(O)c(C=NCCN3CCOCC3)c(=O)[nH]c2=O)c(C)c1	56.8%	-1.6%	0.7%	-5.1%	1.6%
c1ccc2c(CCNC3CCCCC3)c[nH]c2c1	79.4µM*	?	-20.0%	12.6µM*	31.6µM*
O=C1NC(=O)N(Cc2ccccc2Cl)C(=O)/C1=C/c1cccs1	35.3%	.	.	11.2µM*	-13.8%
CC(=O)c1cccc(OCC(O)CN2CC=C(c3ccccc3)CC2)c1 (stereo not given)	-34.6%	70.8µM*	1.3%	?	2.82µM*
CC(=O)O[C@H]1C[C@@H](O[C@@H]2[C@H](C)O[C@H](O[C@@H]3[C@H](C)O[C@H](O[C@@H]4CC[C@@]5(C)[C@@H](CC[C@]6(C)[C@]5(C)C[C@H](O)[C@]5(C)[C@@H](C7=CC(=O)OC7)CC[C@@]56O)C4)C[C@@H]3O)C[C@@H]2O)O[C@@H](C)[C@H]1O[C@H]1O[C@@H](CO)[C@@H](O)[C@@H](O)[C@@H]1O	.	.	.	17.6%[21.5 µM]	.
O=[N+]([O-])c1cc(O)c(O)c([N+](=O)[O-])c1	19.8%	?	-7.4%	7.94µM*!	-20.9%
Cc1ccccc1CN1CCN(c2ccc(Cl)cc2)CC1	-12.4%	?	13.1%	12.6µM*	3.98µM*
C=CC[N+]1(C)CC[C@]23c4c5ccc(O)c4O[C@H]2C(=O)CC[C@@]3(O)[C@H]1C5 (stereo not given in full)	?	-6.9%	6.2%	1.58µM*	?
COc1ccc(/C=C2\C(=O)NC(=S)N(C)C2=O)cc1C	8.91µM*	?	1.2%	.	3.98µM*
NCCc1cccc(O)c1	.	.	.	35.2%[59 µM]	.
CCc1ccc(CN2CCN(C(=O)Cc3ccccc3)CC2)cc1	28.2µM*	25.1µM*	-5.2%	22.4µM*	20µM*
CCN1C[C@]2(COC(=O)c3ccccc3N3C(=O)CC(C)C3=O)CC[C@H](OC)[C@@]34C5C[C@@H]6[C@@H](OC)C[C@@](O)(C5[C@H]6OC)[C@](O)([C@@H](OC)C23)[C@@H]14 (stereo not given in full)	.	.	.	28.2%[59 µM]	.
CCC(=O)Nc1ccc(N2CCN(CC)CC2)c(Cl)c1	5.4%	?	1.6%	79.4µM*	-17.0%
COc1ccccc1N1C(=O)NC(=O)/C(=C/c2ccc3c(c2)Cc2ccccc2-3)C1=O	59.6%	50.1µM*	6.1%	?	79.4µM*
C=CCn1c(O)c(C(CC)=NCCCO)c(=O)[nH]c1=O	35.3%	8.0%	6.9%	-0.3%	-5.7%
COc1cc([C@@H]2c3cc4c(c(O)c3C[C@H]3COC(=O)[C@@H]32)OCO4)cc(OC)c1OC	25.0%	.	.	.	-26.2%
COc1cc(C2c3cc4c(cc3C(O)[C@H]3COC(=O)C23)OCO4)cc(OC)c1OC (stereo not given in full)	.	.	.	-2.4%[2.33 µM]	.
